Results filed as inconclusive are left out. Where a structure was tested more than once in an assay, its records may differ in their call. The source made the active and inactive calls. The call rests on the fitted dose curve.
target: Acetylcholinesterase (Homo sapiens) (UniProt P22303); assay: Acetylcholinesterase (AChE) small molecule antagonists: enzyme-based qHTS assay (AID 1347397); conditions: Potency: AChE enzyme activity inhibition; outcome: AChE enzyme activity inhibition; series mostly up to 115 µM; activity change, negative = inhibition: at the top concentration; further: nearly all actives have a fitted effect of over 55% in size
Summary of the method: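 Recombinant human AChE (50 mU/mL) preincubated with compound 30 min at room temperature; acetylthiocholine plus DTNB then added, and thiocholine formation read colorimetrically after 10 min at room temperature. DMSO served as vehicle control.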
On the % scale 0 is the no-effect control and ±100 the full control effect; potency means the concentration at half of the fitted maximal effect.

Chain of Acetylcholinesterase (Homo sapiens) (P22303 whole entry, looked up): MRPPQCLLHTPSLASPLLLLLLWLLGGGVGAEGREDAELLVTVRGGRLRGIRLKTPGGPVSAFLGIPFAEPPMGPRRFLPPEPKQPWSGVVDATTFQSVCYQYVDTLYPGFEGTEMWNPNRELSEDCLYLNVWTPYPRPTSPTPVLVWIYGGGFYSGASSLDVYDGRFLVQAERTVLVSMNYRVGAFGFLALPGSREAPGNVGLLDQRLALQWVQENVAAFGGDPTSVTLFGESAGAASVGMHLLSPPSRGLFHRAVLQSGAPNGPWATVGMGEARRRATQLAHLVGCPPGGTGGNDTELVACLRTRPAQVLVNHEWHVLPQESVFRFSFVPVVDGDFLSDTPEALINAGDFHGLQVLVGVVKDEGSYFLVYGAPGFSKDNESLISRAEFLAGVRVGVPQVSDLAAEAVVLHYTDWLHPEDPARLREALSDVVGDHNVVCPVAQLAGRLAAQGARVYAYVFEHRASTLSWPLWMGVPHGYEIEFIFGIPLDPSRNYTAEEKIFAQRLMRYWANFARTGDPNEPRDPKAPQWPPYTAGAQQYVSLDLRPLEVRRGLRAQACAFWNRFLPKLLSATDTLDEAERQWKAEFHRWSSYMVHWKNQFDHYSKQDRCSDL

| Structure (SMILES) | activity change, negative = inhibition | Potency |
| --- | --- | --- |
| O[C@@H](COc1cccc2ncccc12)CN1CCN(C2c3ccccc3[C@@H]3[C@H](c4ccccc42)C3(F)F)CC1 (stereo not given in full) | 1.02% [at 53 µM] (inactive) |  |
| CCN(CC)CC(=O)Oc1ccc(NC(C)=O)cc1 | -0.945% [at 53 µM] (inactive) |  |
| CNC(=O)c1cc(Oc2ccc(NC(=O)Nc3ccc(Cl)c(C(F)(F)F)c3)cc2)ccn1 | 2.43% [at 53 µM] (inactive) |  |
| NC(=O)c1cnccn1 |  | inactive |
| NS(=O)(=O)c1cc2c(cc1Cl)NCNS2(=O)=O |  | inactive |
| ICCc1ccccc1 | 4.1% (inactive) |  |
| C[C@H](CCC(=O)O)[C@H]1CC[C@H]2[C@@H]3CC[C@@H]4C[C@H](O)CC[C@]4(C)[C@H]3CC[C@]12C |  | inactive |
| CCCCCCCCC=O | -2.89% (inactive) |  |
| CCC(=O)O[C@H]1[C@H](O[C@@H]2[C@@H](C)[C@H](O[C@H]3C[C@@](C)(OC)[C@@H](O)[C@H](C)O3)[C@@H](C)C(=O)O[C@H](CC)[C@@](C)(O)[C@H](O)[C@@H](C)C(=O)[C@H](C)C[C@@]2(C)O)O[C@H](C)C[C@@H]1N(C)C |  | inactive |
| Cc1cc(O)c(Cl)cc1C | -3.69% (inactive) |  |
| CCCCC(CC)COC(=O)CCCCCCCCC(=O)OCC(CC)CCCC (stereo not given) | 0.138% (inactive) |  |
| CCCCCCCCCCCC[N+](C)(C)CC(=O)[O-] | -0.774% (inactive) |  |
| CC(=O)Nc1ccc(OCC(O)CNC(C)C)cc1 (stereo not given) | -0.277% [at 53 µM] (inactive) |  |
| CCC(C)(O)CCCC(C)C (stereo not given) |  | inactive |
| CCC(C)C=O (stereo not given) |  | inactive |
| CCCC1CCC(=O)O1 (stereo not given) | 0.545% (inactive) |  |
| CCOC(=O)C1=C(C)NC(C)=C(C(=O)OCC)C1c1ccccc1/C=C/C(=O)OC(C)(C)C | -1.21% [at 53 µM] (inactive) |  |
| CCCCS(=O)(=O)N[C@@H](Cc1ccc(OCCCCC2CCNCC2)cc1)C(=O)O | -0.421% [at 53 µM] (inactive) |  |
| CC(C)OC(=O)C(O)(CC(=O)O)CC(=O)O | -0.207% (inactive) |  |
| COCC(C)N (stereo not given) |  | inactive |

| Structure (SMILES) | activity change, negative = inhibition | Potency |
| --- | --- | --- |
| CC(CO)Oc1ccccc1 (stereo not given) | 0.306% (inactive) |  |
| CCCCCCCCCCn1cc[n+](CCCCCCCCCC)c1C |  | 35.6 µM (active) |
| CC(C)=CCC/C(C)=C/CC/C(C)=C/C(=O)OCC(=O)[C@@]1(O)CC[C@H]2[C@@H]3CCC4=CC(=O)C=C[C@]4(C)[C@H]3[C@@H](O)C[C@@]21C | -17.9% [at 53 µM] (inactive) |  |
| CCOc1ccccc1C(N)=O |  | inactive |
| CC(C)CCCCCCOC(=O)C1CCCCC1C(=O)OCCCCCCC(C)C (stereo not given) | -0.264% (inactive) |  |
| O=C(CO)[C@@H](O)[C@H](O)[C@H](O)CO | 0.735% (inactive) |  |
| O=c1c(-c2ccc(O)cc2)coc2cc(O)cc(O)c12 |  | inactive |
| Cc1oc(C)c(C(=O)Nc2ccccc2)c1C | 0.741% (inactive) |  |
| CCCCC(CC)COC(=O)c1ccc(O)cc1 (stereo not given) |  | inactive |
| CCCCCC1C(=O)CCC1CC(=O)OC (stereo not given) |  | inactive |
| Cc1sccc1Br | 2.17% [at 53 µM] (inactive) |  |
| CC(CC(=O)O)CC(C)(C)C (stereo not given) | -0.271% (inactive) |  |
| COc1ccc(OC(F)(F)F)cc1CN[C@H]1CCCN[C@H]1c1ccccc1 | 0.379% (inactive) |  |
| CCOC(=O)C1=NOC(c2ccccc2)(c2ccccc2)C1 | -4.49% (inactive) |  |
| O=c1[nH]c(=O)c2cn[nH]c2[nH]1 | 1.23% (inactive) |  |
| OCCc1ccccn1 | 0.384% (inactive) |  |
| CCCCCCC(CCCCCCCCCCC(=O)OCC(COC(C)=O)OC(C)=O)OC(C)=O (stereo not given) | -0.526% [at 53 µM] (inactive) |  |
| CN1CCC(=C2c3ccccc3CCc3cccnc32)CC1 | -1.52% [at 53 µM] (inactive) |  |
| Cc1ccc(O)c(C(C)(C)C)c1 |  | inactive |
| O=C1OC2(c3ccccc31)c1cc(I)c(O)c(I)c1Oc1c2cc(I)c(O)c1I |  | 40.4 µM (active) and inactive |

target: Acetylcholinesterase (Homo sapiens) (UniProt P22303); assay: Acetylcholinesterase (AChE) small molecule antagonists: fluorescence cell-based qHTS assay (AID 1347398); conditions: SH-SY5Y cells; Potency: AChE activity; outcome: AChE activity; series mostly up to 115 µM; activity change, negative = inhibition: at the top concentration; further: nearly all actives have a fitted effect of over 50% in size
Summary of the method: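 SH-SY5Y cells (2000/well), attached overnight, incubated with compound 30 min at 37 C. Acetylthiocholine plus Thiolite Green then added for 40 min at room temperature. Thiocholine fluorescence (Ex/Em 490/520 nm) reports cellular AChE activity.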

| Structure (SMILES) | activity change, negative = inhibition | Potency |
| --- | --- | --- |
| O[C@@H](COc1cccc2ncccc12)CN1CCN(C2c3ccccc3[C@@H]3[C@H](c4ccccc42)C3(F)F)CC1 (stereo not given in full) | 4.52% [at 53.7 µM] (inactive) |  |
| CCN(CC)CC(=O)Oc1ccc(NC(C)=O)cc1 | 10.8% [at 53.7 µM] (inactive) |  |
| CNC(=O)c1cc(Oc2ccc(NC(=O)Nc3ccc(Cl)c(C(F)(F)F)c3)cc2)ccn1 | 10.8% [at 53.7 µM] (inactive) |  |
| NC(=O)c1cnccn1 |  | inactive |
| NS(=O)(=O)c1cc2c(cc1Cl)NCNS2(=O)=O |  | inactive |
| ICCc1ccccc1 | -1.05% (inactive) |  |
| C[C@H](CCC(=O)O)[C@H]1CC[C@H]2[C@@H]3CC[C@@H]4C[C@H](O)CC[C@]4(C)[C@H]3CC[C@]12C |  | inactive |
| CCCCCCCCC=O | -6.69% (inactive) |  |
| CCC(=O)O[C@H]1[C@H](O[C@@H]2[C@@H](C)[C@H](O[C@H]3C[C@@](C)(OC)[C@@H](O)[C@H](C)O3)[C@@H](C)C(=O)O[C@H](CC)[C@@](C)(O)[C@H](O)[C@@H](C)C(=O)[C@H](C)C[C@@]2(C)O)O[C@H](C)C[C@@H]1N(C)C |  | inactive |
| Cc1cc(O)c(Cl)cc1C | -15.2% (inactive) |  |
| CCCCC(CC)COC(=O)CCCCCCCCC(=O)OCC(CC)CCCC (stereo not given) | 3.03% (inactive) |  |
| CCCCCCCCCCCC[N+](C)(C)CC(=O)[O-] | 5.24% (inactive) |  |
| CC(=O)Nc1ccc(OCC(O)CNC(C)C)cc1 (stereo not given) | 6.91% [at 53.7 µM] (inactive) |  |
| CCC(C)(O)CCCC(C)C (stereo not given) |  | inactive |
| CCC(C)C=O (stereo not given) |  | inactive |
| CCCC1CCC(=O)O1 (stereo not given) | 1.18% (inactive) |  |
| CCOC(=O)C1=C(C)NC(C)=C(C(=O)OCC)C1c1ccccc1/C=C/C(=O)OC(C)(C)C | -13% [at 53.7 µM] (inactive) |  |
| CCCCS(=O)(=O)N[C@@H](Cc1ccc(OCCCCC2CCNCC2)cc1)C(=O)O | -9.85% [at 53.7 µM] (inactive) |  |
| CC(C)OC(=O)C(O)(CC(=O)O)CC(=O)O | 0.964% (inactive) |  |
| COCC(C)N (stereo not given) |  | inactive |

| Structure (SMILES) | activity change, negative = inhibition | Potency |
| --- | --- | --- |
| CC(CO)Oc1ccccc1 (stereo not given) | 2.42% (inactive) |  |
| CCCCCCCCCCn1cc[n+](CCCCCCCCCC)c1C |  | 40 µM (active) |
| CC(C)=CCC/C(C)=C/CC/C(C)=C/C(=O)OCC(=O)[C@@]1(O)CC[C@H]2[C@@H]3CCC4=CC(=O)C=C[C@]4(C)[C@H]3[C@@H](O)C[C@@]21C | -3.58% [at 53.7 µM] (inactive) |  |
| CCOc1ccccc1C(N)=O |  | inactive |
| CC(C)CCCCCCOC(=O)C1CCCCC1C(=O)OCCCCCCC(C)C (stereo not given) | -0.481% (inactive) |  |
| O=C(CO)[C@@H](O)[C@H](O)[C@H](O)CO | 6.04% (inactive) |  |
| O=c1c(-c2ccc(O)cc2)coc2cc(O)cc(O)c12 |  | inactive |
| Cc1oc(C)c(C(=O)Nc2ccccc2)c1C | 9.22% (inactive) |  |
| CCCCC(CC)COC(=O)c1ccc(O)cc1 (stereo not given) | -19% (inactive) |  |
| CCCCCC1C(=O)CCC1CC(=O)OC (stereo not given) |  | inactive |
| Cc1sccc1Br | 11.1% [at 53.7 µM] (inactive) |  |
| CC(CC(=O)O)CC(C)(C)C (stereo not given) | 6.02% (inactive) |  |
| COc1ccc(OC(F)(F)F)cc1CN[C@H]1CCCN[C@H]1c1ccccc1 | -21.4% (inactive) |  |
| CCOC(=O)C1=NOC(c2ccccc2)(c2ccccc2)C1 | -8.11% (inactive) |  |
| O=c1[nH]c(=O)c2cn[nH]c2[nH]1 | 2.11% (inactive) |  |
| OCCc1ccccn1 | 0.573% (inactive) |  |
| CCCCCCC(CCCCCCCCCCC(=O)OCC(COC(C)=O)OC(C)=O)OC(C)=O (stereo not given) | -2.61% [at 53.7 µM] (inactive) |  |
| CN1CCC(=C2c3ccccc3CCc3cccnc32)CC1 | 1.25% [at 53.7 µM] (inactive) |  |
| Cc1ccc(O)c(C(C)(C)C)c1 |  | inactive |
| O=C1OC2(c3ccccc31)c1cc(I)c(O)c(I)c1Oc1c2cc(I)c(O)c1I |  | inactive |
